According to PubChem BioAssay AID686979 (National Center for Advancing Translational Sciences (NCATS), 2013):
Among all 420,000 compounds or so, about 50,000 (12%) were called active. Not shown: some 26% with an inconclusive outcome. For the sample, actives were picked, then their nearest neighbours and some compounds at random. A number with no mark means an inactive call. The call rests on the fitted dose curve; in most records, active means well fitted inhibition curve with a large enough effect; inconclusive means small, poorly fitted or top-dose-only effect; inactive means flat fitted curve, though single readings scatter.

Test: qHTS for Inhibitors of human tyrosyl-DNA phosphodiesterase 1 (TDP1): qHTS in cells in presence of CPT; further: nearly all actives have a fitted effect of over 55% in size
Conditions: chicken DT40 Tdp1-/-;hTDP1 cells + 20 nM CPT, ATP luminescence, 48 h; series mostly up to 46.2 µM; activity change, negative = growth inhibition: at the top concentration
How it was run: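 Chicken DT40 Tdp1-/- cells stably complemented with human TDP1 were seeded at 400 cells/well in medium containing 20 nM camptothecin, exposed to pin-transferred compounds, and grown at 37 °C for at least 48 hr. Viability was read as ATP luminescence.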
On the % scale 0 is the no-effect control and ±100 the full control effect; potency means the concentration at half of the fitted maximal effect.

Row | Structure (SMILES) | Potency | activity change, negative = growth inhibition
1 | Cc1cnc(C(=O)Oc2cccc(Cl)c2Cl)cn1 |  | 3.5%
2 | Nc1ccc2c(c1)C(O)c1ccc(Cl)cc1-2 (configuration not stated) |  | 9.47%
3 | CC(=O)c1c(C)c[nH]c1C | 23.1 µM (active) | 
4 | Cc1c(S(=O)(=O)NCc2ccccc2)c(=O)n(C)c(=O)n1C |  | 15.1%
5 | Cc1ccc(C(=O)NNC(=O)C(C)Oc2ccc3ccccc3c2)o1 (configuration not stated) |  | -9.14%
6 | O=C(C1CC1)N1N=C2CCCCC2C1(O)C(F)(F)F (configuration not stated) |  | 1.99%
7 | CCN(CC)CCCN1C(=O)C(=O)/C(=C(/O)c2c(C)nc3ccccn23)C1c1ccc(C)o1 (configuration not stated) |  | -12.8%
8 | CCCC(=O)Nc1nc2ccc(NC(=O)c3c(F)c(F)c(OC)c(F)c3F)cc2s1 | 0.92 µM (active) | 
9 | CC(C)N1C[C@@H](NCc2ccccc2O)C[C@H]1C(=O)N1CCN(c2cccc(C(F)(F)F)c2)CC1 |  | -8.03% [at 9.04 µM]
10 | CCOc1ccc(/C(O)=C2/C(=O)C(=O)N(Cc3cccnc3)C2c2ccc(N(C)C)cc2)c(C)c1 (configuration not stated) |  | -2.62%
11 | O=C(CN1CCCC1)N1CCN(c2ccccc2)CC1 |  | -10.3%
12 | O=C(O)CSc1ccc(S(=O)(=O)N2CCCC2)cn1 |  | 5.59%
13 | Cc1ccc(OCCOCCOc2ccc(Br)cc2/C=N\NC(=O)c2ccncc2)cc1 | 18.4 µM (active) | 
14 | CC1CCN(c2ccc(S(=O)(=O)Nc3cc(C(=O)O)cc(C(=O)O)c3)cc2[N+](=O)[O-])CC1 |  | 6.32%
15 | Cc1cc(OC(C)C(=O)NC2CC(C)(C)NC(C)(C)C2)c2c(C)cc(=O)oc2c1 (configuration not stated) |  | 2.25%
16 | Cc1ccc(CN2CCN(Cc3ccc4ncccc4c3)CC2CCO)cc1 (configuration not stated) |  | -7.54%
17 | O=C1CC(c2ccccc2)C(=O)N1c1cccc(O)c1 (configuration not stated) |  | -14.8%
18 | c1ccc(C(=NNc2nc3ccccc3s2)c2ccccn2)cc1 | 0.164 µM (active) | 
19 | Cc1ccnc(NC(=O)c2ccc(Cl)c([N+](=O)[O-])c2)c1 |  | -10.8%
20 | O=C(Cn1nnc(N2CCCCC2)n1)c1ccc(Cl)c(Cl)c1 |  | -16%
21 | COc1cccc(OC)c1CN(C)C(=O)c1cnccc1C(F)(F)F |  | 6.45%
22 | CCN(CC)c1ccc2c(Nc3ccccc3)c(C=O)c(=O)oc2c1 |  | -5.69%
23 | CCn1c(=O)c2ccccc2n(CC(=O)N2CCCc3ccccc32)c1=O |  | -27.7%

Row | Structure (SMILES) | Potency | activity change, negative = growth inhibition
24 | O=C(NNC(=O)C(O)c1ccccc1)NC1CCCCC1 (configuration not stated) |  | -10.7%
25 | Cc1cc(C)cc(C(=O)NCCN2CCOCC2)c1 |  | 0.936%
26 | Cn1c(CCN2CCN(c3ccccn3)CC2)nc2cc(NS(=O)(=O)c3ccc(F)cc3)ccc21 | 16.4 µM (active) | 
27 | CCC(C)[C@H](NC(=O)N1c2ccccc2NC(=O)[C@@H]1C(C)C)C(=O)N[C@@H](Cc1ccccc1)C(=O)O (some centres not stated) |  | 10.8%
28 | Cc1nn(C)cc1C(=O)c1ccccc1 |  | 10.1%
29 | CCOC(=O)N1CCN(C(=O)C2CCN(S(=O)(=O)c3cc(Cl)ccc3OCC)CC2)CC1 |  | -3.7%
30 | CCC(C)N(C(=O)Cn1nc(C)c([N+](=O)[O-])c1C)C1CCS(=O)(=O)C1 (configuration not stated) |  | 4.68%
31 | CCOC(=O)c1c(NC(=O)/C(C#N)=C/c2ccccc2)sc2c1CCC2 |  | -3.28%
32 | COc1ccc(-c2csc(C(O)c3cccc(Cl)c3)n2)cn1 (configuration not stated) | 16.4 µM (active) | 
33 | CC(C)(C)SCCSC1=CC(=O)CC(c2ccccc2)C1 (configuration not stated) |  | -1.27%
34 | COc1cc(/C=C/C(=O)OCC(=O)NC2CC2)cc(OC)c1OC |  | 4.67%
35 | COc1ccc2oc(=N)c(C(=O)Nc3ccc(Br)cc3)cc2c1 |  | 2.51%
36 | COC(=O)C1=C(C)NC(=O)CC1c1ccccc1OC (configuration not stated) |  | 2.8%
37 | Cc1c[n+]([O-])ccc1[N+](=O)[O-] |  | -29.1%
38 | Cc1ccc(S(=O)(=O)Oc2ccc(/C=N/NC(=O)c3c(Cl)cnn3C)cc2)cc1 |  | -25%
39 | CCOC(=O)C1C(c2ccc(O)cc2)NC(=O)NC1(O)C(F)(F)F (configuration not stated) |  | -3.04%
40 | CCOC(=O)c1c(NC(=O)CNC2CCCc3ccccc32)sc(C(N)=O)c1C (configuration not stated) | 23.1 µM (active) | 
41 | COc1cc(Cl)c(C)cc1NC(=O)COC(=O)c1cc(SC)ccc1Cl |  | 16.3%
42 | CCOc1ccc(C(=O)COC(=O)c2ccc(-n3cnnn3)cc2)cc1 |  | 11.6%
43 | O=C(CN1CCN(Cc2ccccc2)CC1)Nc1ccc(F)c(F)c1 |  | -6.89%
44 | O=C(Nc1ccc2c(c1)OCCO2)C1c2ccccc2OCC(=O)N1Cc1ccccn1 (configuration not stated) |  | 2.14%
45 | COc1ccc(OC)c(C(O)c2nc3ccccc3n2C)c1 (configuration not stated) |  | 5%
46 | Cc1ccc2c(Cl)c(C(=O)NCCCn3ccnc3)sc2c1 |  | -24%

Row | Structure (SMILES) | Potency | activity change, negative = growth inhibition
47 | C=CCn1c(C23CC4CC(CC(C4)C2)C3)n[nH]c1=S |  | -28.3%
48 | COc1ccc(N(Cc2ccccc2)S(=O)(=O)c2cccc(C(=O)O)c2)cc1 |  | -6.42%
49 | COc1cccc(NC(=O)C(=O)NCC(c2ccc3c(c2)OCO3)N2CCN(C)CC2)c1 (configuration not stated) |  | -23.2%
50 | CCN1C(=O)[C@H]2[C@@H](c3ccc(C)cc3)N3C(=O)N(c4cccc(Br)c4)C(=O)[C@@]3(CC)[C@H]2C1=O |  | -17.6%
51 | Cc1ccc(NC(=O)c2csc3c2CCCC3)cc1 |  | -0.361%
52 | C=CCn1c(SCC(=O)Nc2ccc(NC(C)=O)cc2)nc2sc(C)c(C)c2c1=O |  | -7.85%
53 | CSC(=S)N/N=C/c1c[nH]c2ccccc12 | 0.651 µM (active) | 
54 | CCN1CCN(C(=O)C2CCCN(S(=O)(=O)c3ccc(OC)c(OC)c3)C2)CC1 (configuration not stated) |  | -12.4%
55 | CCC(NC(=O)c1cc(COc2ccc(F)c(F)c2)on1)c1ccncc1 (configuration not stated) | 20.6 µM (active) | 
56 | COCCNc1ncnc2c1ncn2[C@H]1CN(CCN2CCOCC2)C[C@@H](CO)O1 |  | 6.48%
57 | CC[C@]1(c2ccccc2OC)C(=O)N(C(=O)OC)N1C(=O)OC | 20.6 µM (active) | 
58 | Cc1[nH]c2ccccc2c1C(=O)COC(=O)C(C)C |  | -4.53%
59 | CC1CCN(S(=O)(=O)c2ccc3[nH]c(=O)ccc3c2)CC1 |  | -2.79%
60 | Cc1ccc(-c2nc3ccccn3c2Nc2c(C)cccc2C)o1 | 16.4 µM (active) | 
61 | COc1ccc(CCNC(=O)CCCn2c(=O)c3ccccc3n(Cc3ccc(F)cc3Cl)c2=O)cc1OC |  | 4.7%
62 | CCCCCCCCCCOC(=O)Cn1c(COc2cccc(OC)c2)[n+](C)c2ccccc21 | 2.31 µM (active) | 
63 | C[C@H](NC(=O)c1nc[nH]c1C(=O)NCC(=O)OC(C)(C)C)C(=O)OCc1ccccc1 |  | -15.4%
64 | CN(C)CCN=c1cc(-c2ccccc2)oc2ccc(Cl)cc12 |  | 1.27%
65 | CCOc1ccc(S(=O)(=O)NCCSc2ccccc2)cc1 |  | -6.71%
66 | COc1ccc(-c2nc(S(=O)(=O)c3ccccc3)c(N3CCCCC3)o2)cc1 | 23.1 µM (active) | 
67 | C[C@]12CCC(=O)C=C1C=CC1C2CC[C@@]2(C)C1CC[C@@]21CCC(=O)O1 (some centres not stated) | 20.6 µM (active) | 
